From PubChem BioAssay
Rows were chosen to be rich in hits. Some 14% of all compounds tested hit in one or more screens of this group.
HCV inh = inhibitors of hepatitis C virus infection; Huh7.5.1 HCVcc-Cre infection, luciferase reporter, 44 h; Potency, µM (doses to about 41.8 µM), without a hit: at the top dose activity change, negative = inhibition, hits mostly inhibitors; hit rate 3.4% among 340,000; AID 651820; also: potency is read from the fitted curve at half-maximal effect
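Whole-lifecycle infectious HCVcc-Cre system; cells 1,000/well, compound then virus (~0.5 moi) added 4 h after plating, 44 h culture. Luciferase read 15 sec following 15 min substrate incubation, room temp.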
LASV entry inh = inhibitors of Lassa virus binding or cell entry | Lassa virus pseudotype entry inhibition, cell reporter | AID 540256 | hit rate 1.2% among 300,000 | Potency, µM (highest dose often 37.9 µM), for inactives: top-dose activity change, negative = inhibition, most hits filed as inhibitors; calls by dose curve; tested in HEK293 cells; also: potency is read from the fitted curve at half-maximal effect; nearly all actives have a fitted effect of over 50% in size
HCMV antiviral = blocks human cytomegalovirus replication | hit rate 4.5% among 410,000 | activity change, negative = inhibition, % at 57.5 µM | AID 1259415 | HFF cells, HCMV-luciferase reporter, 72 h; active compounds read low; in the data active = activity change below about -60%; inconclusive = no clear call, values can overlap the other calls; inactive = above about -39%
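Inhibition of viral replication was scored as loss of reporter luminescence in HFFs infected with HCMV-luciferase (MOI 1 PFU/cell) for 72 h; compounds tested at 2 doses, normalized to buffer and Salinomycin controls.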
Marburg entry inh = blocks Marburg virus binding to or entry into cells. Marburg virus pseudotyped entry inhibition, cell reporter. Potency, µM (series often up to 37.8 µM), inactives show top-dose activity change, negative = inhibition, most hits filed as inhibitors. hit rate 1.8% among 300,000. AID 540276; calls by dose curve; tested in HEK293 cells; also: potency is read from the fitted curve at half-maximal effect
Pf growth 48h = P. falciparum growth inhibition at 48 hours (one generation); P. falciparum luciferase growth in erythrocytes, 48 h; Potency, µM (highest dose often 28.7 µM), for inactives: top-dose activity change, negative = inhibition, most hits filed as inhibitors; hit rate 5.9% among 310,000; also: potency is read from the fitted curve at half-maximal effect
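In quantitative HTS format, infected erythrocytes bearing luciferase-reporter parasites were treated for a single generation at 37 C. Luminescence after adding detection reagent served as the growth measure.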
Pf growth 96h = P. falciparum growth inhibition at 96 hours. P. falciparum luciferase reporter growth, 96 h. Potency, µM (series often up to 28.7 µM), without a hit: at the top dose activity change, negative = inhibition, hits mostly inhibitors. hit rate 6.9% among 320,000; also: potency is read from the fitted curve at half-maximal effect
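Readout is luminescence from an integrated firefly luciferase in P. falciparum. Red cells, 2% hematocrit and 0.05% parasitemia final, were cultured with compound through two parasite generations (96 hours) at 37 C, 5% CO2.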
* = called active by the depositor; ! = repeats disagree; [ ] = dose if it differs, or a comment. Unless noted, calls follow the shape of the dose curve; as a rule, active = well fitted inhibition curve with a large enough effect; inconclusive = small, poorly fitted or top-dose-only effect, or another doubt; inactive = no such curve, though single readings can be large or run the other way. % is scaled to controls: 0 for no effect and ±100 for the full control effect.

Results for CCN(CC)CCCNC(=O)c1nn(C)c2c1CS(=O)(=O)c1ccccc1-2 ?
LASV entry inh: 0%[46.1 µM]; HCMV antiviral: 0

What do the screens show for `COC(=O)CCC(=O)OC1(C)C(=O)C=C2C=C(C3CC3)N(CCCOC(C)C)C=C2C1=O` (centres undefined)?
HCV inh: -13%; Marburg entry inh: -21%[14.2 µM]; Pf growth 48h: 10µM*; Pf growth 96h: 1.9µM*

What do the screens show for `Cc1cc(C)nc(N/N=C2/CCCC/C2=C\c2ccccc2)n1`?
HCV inh: inconclusive; HCMV antiviral: -113*; Marburg entry inh: inconclusive; Pf growth 48h: inconclusive; Pf growth 96h: inconclusive

Results for COC(=O)C1=C(C(=O)OC)[C@@H]2N(CC=C(C)C)c3ccccc3[C@@]23CCC(=O)N(Cc2cccc(C(F)(F)F)c2)C3=N1 ?
LASV entry inh: inconclusive; Marburg entry inh: -28%[14.2 µM]

Results for COc1ccccc1Nc1ccc(Nc2ccccc2OC)nn1 ?
HCV inh: -3%; LASV entry inh: -20%; HCMV antiviral: -24; Marburg entry inh: -10%; Pf growth 48h: 82%; Pf growth 96h: inconclusive

What do the screens show for `CN1C(=O)C(CC(=O)Nc2ccccc2F)N(NC(=O)c2ccc(Br)cc2)C1=S` (centres undefined)?
HCV inh: 1%; LASV entry inh: -15%[46.1 µM]; HCMV antiviral: 0; Marburg entry inh: 13µM*; Pf growth 48h: inconclusive; Pf growth 96h: 16%

What do the screens show for `C=CCn1c(SCc2cc(=O)n3cc(C)ccc3n2)nnc1-c1ccc(F)cc1`?
HCV inh: 2%; LASV entry inh: 4%; HCMV antiviral: inconclusive; Marburg entry inh: 5%; Pf growth 48h: -27%; Pf growth 96h: 5.2µM*

What do the screens show for `COc1cc(C2C(C#N)=C(N)OC3=C2C(=O)CC(C)(C)C3)cc2c1OCO2` (centres undefined)?
HCV inh: 10µM*; LASV entry inh: inconclusive; HCMV antiviral: 0; Marburg entry inh: -1%

How did Cc1ccc(S(=O)(=O)c2nc(S(C)(=O)=O)sc2N2CCC(C(N)=O)CC2)cc1 do in these assays?
HCV inh: 3%; LASV entry inh: 16%[46.1 µM]; HCMV antiviral: -19; Marburg entry inh: 8%[46.1 µM]; Pf growth 48h: inconclusive; Pf growth 96h: 8.3µM*

What do the screens show for `CCOC(=O)N/N=C\c1ccccc1OC/C=C/c1ccccc1`?
HCV inh: inconclusive; HCMV antiviral: 49; Pf growth 48h: 2.9µM*; Pf growth 96h: 83%

Results for COc1cccc(CNC(=O)CCC(=O)N2CC(C)Oc3ccccc32)c1OC (centres undefined) ?
HCV inh: -14%; HCMV antiviral: 9; Pf growth 48h: 17%; Pf growth 96h: 5.2µM*

How did CCc1nnc(NC(=O)c2nc(S(=O)(=O)Cc3ccc(C)cc3)ncc2Cl)s1 do in these assays?
HCV inh: inconclusive; LASV entry inh: inconclusive; HCMV antiviral: -101*; Marburg entry inh: inconclusive; Pf growth 48h: 6%; Pf growth 96h: inconclusive

What do the screens show for `CCCNC(=O)c1ccc(-c2nc3ccccc3s2)s1`?
HCV inh: inconclusive; LASV entry inh: inconclusive; HCMV antiviral: -30; Marburg entry inh: 3.5µM*; Pf growth 96h: -91%

Results for CCn1cc2nc(SCC(=O)Nc3ccccc3F)n(Cc3ccc(C)cc3)c(=O)c2n1 ?
LASV entry inh: -25%[46.1 µM]; HCMV antiviral: -2

Results for CCN1CCN(c2ccc(S(=O)(=O)N3CCCCC3)cc2NC(=O)c2ccc(F)cc2)CC1 ?
HCV inh: -17%; LASV entry inh: 11%; HCMV antiviral: 4; Marburg entry inh: inconclusive; Pf growth 48h: inconclusive; Pf growth 96h: 9.3µM*

Results for Cc1ccc(C(=O)NCCN2CCN(C(=O)c3ccc(C)c(C)c3)CC2)cc1C ?
HCV inh: -25%; LASV entry inh: -3%[46.1 µM]; HCMV antiviral: -1; Marburg entry inh: -11%[46.1 µM]; Pf growth 48h: -22%; Pf growth 96h: -23%

How did Cc1nc2c(OCCC3CCCCC3)cccn2c1N(C)C(=O)CCC1CCCC1 do in these assays?
HCMV antiviral: 34

How did CCC(C)(C)NC(=O)C(c1cccnc1)N(C(=O)c1csnn1)c1ccc(C)cc1 (centres undefined) do in these assays?
HCV inh: -3%; HCMV antiviral: -18; Pf growth 48h: inconclusive; Pf growth 96h: -3%

What do the screens show for `Fc1ccccc1NC(=S)NCCc1ccccc1`?
HCV inh: -11%; LASV entry inh: 12%; HCMV antiviral: -19; Marburg entry inh: inconclusive; Pf growth 48h: 57%; Pf growth 96h: 63%

What do the screens show for `Fc1ccccc1-c1csc(=Nc2cccnc2)n1CC1CCCO1` (centres undefined)?
HCV inh: inconclusive; LASV entry inh: -1%; HCMV antiviral: inconclusive; Marburg entry inh: -20%; Pf growth 48h: 8.3µM*; Pf growth 96h: 12µM*

Results for CCCCn1c(N)c(C(=O)NCCN2CCOCC2)c2nc3ccccc3nc21 ?
HCV inh: -22%; LASV entry inh: -34%; HCMV antiviral: 4; Marburg entry inh: inconclusive; Pf growth 48h: inconclusive; Pf growth 96h: 8%

How did CCCCNC1=CC(=O)C(NCCCC)=CC1=O do in these assays?
HCV inh: -7%; LASV entry inh: -22%[46.1 µM]; HCMV antiviral: 41; Marburg entry inh: inconclusive

What do the screens show for `O=C(O)c1ccc(S(=O)(=O)N2CCSCC2)cc1`?
HCV inh: 20%; LASV entry inh: 30%[46.1 µM]; HCMV antiviral: 6; Marburg entry inh: 12%[46.1 µM]; Pf growth 48h: 1%; Pf growth 96h: inconclusive

Results for Cc1ccc(NC(=O)CCC(=O)NNC(=O)c2ccco2)c(C)c1 ?
HCV inh: 7%; LASV entry inh: -9%; HCMV antiviral: -20; Marburg entry inh: 0%; Pf growth 48h: 7%; Pf growth 96h: 10%

How did Cc1cc(C)cc(NC(=O)C2CCN(c3cc(C)nc4c(-c5ccc(Cl)cc5)c(C)nn34)CC2)c1 do in these assays?
LASV entry inh: 15%[46.1 µM]; HCMV antiviral: 10; Marburg entry inh: 10%[46.1 µM]

Results for CCN1CCN(c2ccc(Cl)cc2NC(=O)c2ccco2)CC1 ?
HCV inh: inconclusive; HCMV antiviral: 1; Pf growth 48h: inconclusive; Pf growth 96h: inconclusive

How did CCCCCn1c(=O)c(C(=O)NCc2ccncc2)c(O)c2ccccc21 do in these assays?
HCV inh: inconclusive; LASV entry inh: inconclusive; HCMV antiviral: -88*; Marburg entry inh: inconclusive; Pf growth 48h: 1.7µM*; Pf growth 96h: 69%

How did Cc1ccc(-c2c[n+](CC(=O)Nc3c(C)cccc3C)c3n2CCC3)cc1 do in these assays?
HCV inh: 2%; HCMV antiviral: -68*; Pf growth 48h: inconclusive; Pf growth 96h: 15µM*

Results for Cc1ccc(NC(=O)CSCC(=O)N(C)Cc2ccc(Cl)c(Cl)c2)cc1 ?
HCV inh: -6%; LASV entry inh: -9%; HCMV antiviral: -15; Marburg entry inh: -16%; Pf growth 48h: inconclusive; Pf growth 96h: inconclusive
